Data as given in PubChem BioAssay (NCATS).
Inconclusive results are not listed. Active and inactive are the calls of the source. Calls follow the shape of the dose curve; as a rule, active = well fitted curve in the direction sought with a large enough effect; inconclusive = small, poorly fitted or top-dose-only effect, or another doubt; inactive = no such curve, though single readings can be large; an effect the other way counts as inactive or inconclusive.

Experiments:
MKL-2 = experiment: qHTS assay to identify novel small-molecules to repurpose for Merkel cell carcinoma treatment (AID 1296009); settings: MCC and control cell lines, CellTiter-Glo viability, 72 h; series mostly up to 46 µM; also: nearly all actives have a fitted effect of over 60% in size
Summary of the method: (§1)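 After compound transfer in DMSO, plates were kept 72 hr at 37 degree celsius. Luminescent ATP signal from CellTiter-Glo served as viability measure, normalized against DMSO and no-cell controls.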

UISO = experiment: as above; settings: MCC and control cell lines, CellTiter-Glo viability, 72 h; series mostly up to 46 µM
Summary of the method: as §1

WaGa = experiment: as above; settings: MCC and control cell lines, CellTiter-Glo viability, 72 h; series mostly up to 46 µM
Summary of the method: as §1

C33A = experiment: Primary qHTS to identify gynecologic anti-cancer compounds using libraries of approved drugs and bioactive compounds (AID 1345084); settings: Gynecologic cancer cell panel viability, ATPlite luminescence, 48 h; series mostly up to 57.5 µM; also: nearly all actives have a fitted effect of over 55% in size
Summary of the method: (§2)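 Cells, 1,000 per well, plated 16 h, then exposed 48 h at 37 C to compounds. Viability by ATPlite luminescence after 15 min at room temperature.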

CAOV3 = experiment: as above; settings: Gynecologic cancer cell panel viability, ATPlite luminescence, 48 h; series mostly up to 57.5 µM
Summary of the method: as §2

CASKI = experiment: as above; settings: Gynecologic cancer cell panel viability, ATPlite luminescence, 48 h; series mostly up to 57.5 µM
Summary of the method: as §2

Es-2 = experiment: as above; settings: Gynecologic cancer cell panel viability, ATPlite luminescence, 48 h; series mostly up to 57.5 µM
Summary of the method: as §2

HeLa = experiment: as above; settings: Gynecologic cancer cell panel viability, ATPlite luminescence, 48 h; series mostly up to 57.5 µM
Summary of the method: as §2

Hek293T = experiment: as above; settings: Gynecologic cancer cell panel viability, ATPlite luminescence, 48 h, control line for the selectivity index; series mostly up to 57.5 µM
Summary of the method: as §2

Measured: outcome

O=C(O)CCCCC1CCSS1 (stereo unspecified)
inactive: all assays above

COc1ccc(NS(=O)(=O)c2ccc(N)cc2)nn1
inactive: all assays above

C/C=C/C(=O)N(CC)c1ccccc1C
inactive: all assays above

O=C(O)CCCc1ccccc1
inactive: all assays above

CC(=O)NCc1c(I)c(NC(C)=O)c(I)c(C(=O)O)c1I
inactive: all assays above

CC(C(=O)O)c1ccc2c(c1)Cc1cccnc1O2 (stereo unspecified)
inactive: all assays above

CCCCCCCCCCC(CO)CCCCCCCC (stereo unspecified)
inactive: all assays above

CC(=O)Nc1cccc(O)c1
inactive: all assays above

CN1CCN(C(=O)C2CCCCC2)CC1
inactive: all assays above

Cc1c(N(C)C)c(=O)n(-c2ccccc2)n1C
inactive: all assays above

CN1CC(=O)NC1=N
inactive: all assays above

O=C(O)c1ccccc1OP(=O)(O)O
inactive: all assays above

COc1ccc(C(=O)NCc2ccc(OCCN(C)C)cc2)cc1OC
inactive: all assays above

C[C@@H]1CCC[C@H](C)N1
inactive: all assays above

C[C@H]1COc2c(C3(N)CC3)c(F)cc3c(=O)c(C(=O)O)cn1c23
inactive: all assays above

CC(=O)OC[C@H]1O[C@@](COC(C)=O)(O[C@H]2O[C@H](COC(C)=O)[C@@H](OC(C)=O)[C@H](OC(C)=O)[C@H]2OC(C)=O)[C@@H](OC(C)=O)[C@@H]1OC(C)=O
inactive: all assays above

CC(C)CCCC(C)CCCC(C)CCCCC(C)CCCC(C)CCCC(C)C (stereo unspecified)
inactive: all assays above

CNc1c2c(nn1C)CCCC2
inactive: all assays above

O=C(O)CCC(=O)O
inactive: all assays above

O=C(Cn1ccnc1[N+](=O)[O-])NCCO
inactive: all assays above

COC(=O)c1cccnc1
inactive: all assays above

O=C(O)c1ccccc1C(=O)Nc1ccc(S(=O)(=O)Nc2nccs2)cc1
inactive: all assays above

CCCCOC(=O)c1ccc(N)cc1
inactive: all assays above

NCc1ccc(S(N)(=O)=O)cc1
inactive: all assays above

NS(=O)(=O)c1cc(-c2nn[nH]n2)c(NCc2cccs2)cc1Cl
inactive: all assays above

CC[N+](C)(CC)CCOC(=O)C1c2ccccc2Oc2ccccc21
inactive: all assays above

Cc1ccsc1C(=CCCN1CCC[C@@H](C(=O)O)C1)c1sccc1C
inactive: all assays above

C=CCSCC1Nc2cc(Cl)c(S(N)(=O)=O)cc2S(=O)(=O)N1 (stereo unspecified)
inactive: all assays above

CN/C(=C\[N+](=O)[O-])NCCSCc1csc(CN(C)C)n1
inactive: all assays above

CC(O)CCCCn1c(=O)c2c(ncn2C)n(C)c1=O (stereo unspecified)
inactive: all assays above

CCOC(=O)[C@H](CCc1ccccc1)N[C@@H](C)C(=O)N1Cc2cc(OC)c(OC)cc2C[C@H]1C(=O)O
inactive: all assays above

C[N+](C)(C)CC[N+]1(C)Cc2c(Cl)c(Cl)c(Cl)c(Cl)c2C1
inactive: all assays above

NCC1CCC(C(=O)Oc2ccc(CCC(=O)O)cc2)CC1 (stereo unspecified)
inactive: all assays above

Cc1cc(O)cc(C)c1Cl
inactive: all assays above

CC1CCc2cc(F)cc3c(=O)c(C(=O)O)cn1c23 (stereo unspecified)
inactive: all assays above

CCCNC(C)(C)COC(=O)c1ccccc1
inactive: all assays above

COc1ccccc1OC(=O)Oc1ccccc1OC
inactive: all assays above

O=C(Cn1ccnc1[N+](=O)[O-])NCc1ccccc1
inactive: all assays above

CC(=O)[C@@]1(O)CC[C@H]2[C@@H]3C[C@H](C)C4=CC(=O)C=C[C@]4(C)[C@@]3(F)[C@@H](O)C[C@@]21C
inactive: all assays above

CN[C@@H]1[C@@H](O)[C@@H](O[C@@H]2[C@H](O)[C@H](O[C@H]3OC(CN)=CC[C@H]3N)[C@@H](N)C[C@H]2N)OCC1(C)O (stereo partly specified)
inactive: all assays above

O=C(O)COC(=O)Cc1ccccc1Nc1c(Cl)cccc1Cl
inactive: all assays above

C[N+]1(C)CCCC(OC(=O)C(O)(c2ccccc2)c2ccccc2)C1 (stereo unspecified)
inactive: all assays above

Nc1ccc(S(=O)(=O)c2ccc(N)cc2)cc1
inactive: all assays above

Cc1ccc(C(C)C)c(O)c1
inactive: all assays above

CCOc1cc(NC(C)=O)ccc1C(=O)OC
inactive: all assays above

CCOc1ccccc1O[C@H](c1ccccc1)[C@H]1CNCCO1
inactive: all assays above

Nc1ncnc2c1ncn2[C@@H]1O[C@H](COP(=O)(O)O)[C@@H](O)[C@H]1O
inactive: all assays above

Cc1cc(NC(=O)C2=C(O)c3ccccc3S(=O)(=O)N2C)no1
inactive: all assays above

Cc1ccc(S(=O)(=O)NC(=O)NC2CCCCC2)cc1
inactive: all assays above
